Laboratory results from PubChem BioAssay AID463187 (University of Pittsburgh Molecular Library Screening Center, 2010).
Out of some 220,000 compounds screened, about 1,500 (0.68%) were called active. This is one part of a sample in which actives are shown more often than they occur. A number with no mark means an inactive call.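 How the source made its calls: active means Hck-Nef kinase inhibition above about 50% (limit read from the data); inactive means inhibition below that limit.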

Molecular target: Tyrosine-protein kinase HCK (Homo sapiens) (UniProt P08631)
Assay: Hck:Nef complex kinase activity blockers – biochemical, Z-Lyte FRET, 384-well, Hck-YEEI, primary screen (AID 463187);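 further: 0% = DMSO with Hck plus Nef and 100% = Hck alone without Nef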
Conditions: Recombinant Hck-YEEI plus Nef, Z-Lyte FRET kinase assay; at 20 µM; hits give high values

Chain of Tyrosine-protein kinase HCK (Homo sapiens) (P08631 whole entry, looked up): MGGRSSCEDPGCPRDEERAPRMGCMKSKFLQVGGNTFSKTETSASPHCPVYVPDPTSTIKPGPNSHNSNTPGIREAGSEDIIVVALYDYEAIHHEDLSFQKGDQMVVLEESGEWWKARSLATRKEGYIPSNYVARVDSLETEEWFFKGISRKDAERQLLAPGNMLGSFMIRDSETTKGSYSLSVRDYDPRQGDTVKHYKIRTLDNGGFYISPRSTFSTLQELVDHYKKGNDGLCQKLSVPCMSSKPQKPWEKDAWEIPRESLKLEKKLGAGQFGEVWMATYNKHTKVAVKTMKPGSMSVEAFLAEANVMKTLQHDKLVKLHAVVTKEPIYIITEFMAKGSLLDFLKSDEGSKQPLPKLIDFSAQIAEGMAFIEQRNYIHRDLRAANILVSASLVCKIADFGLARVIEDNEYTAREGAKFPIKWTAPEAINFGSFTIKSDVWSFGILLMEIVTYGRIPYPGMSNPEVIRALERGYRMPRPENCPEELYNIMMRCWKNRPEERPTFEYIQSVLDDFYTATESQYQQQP

Structure (SMILES) | inhibition
CC1=CC(C)(C)NC(=S)N1c1ccccc1 | -1.08%
C=C(C)COc1ccc(-c2n[nH]c(C)c2-c2ccccc2)c(O)c1 | -0.0537%
CCN(CC)c1ccc2cc(C(N)=O)/c(=N\NC(=O)c3ccncc3)oc2c1 | -3.77%
Cc1ccc(CN(C)CC(=O)Nc2cccc([N+](=O)[O-])c2)o1 | -2.63%
Cc1ccc2nc(-c3cccc(Br)c3)cc(C(=O)Nn3cnnc3)c2c1 | -7.45%
CNC(=S)Nc1ccc([N+](=O)[O-])cc1 | 21.3%
Cc1cccc(N2CCN(C(=O)CN(C)S(=O)(=O)c3ccc4c(c3)CCC(=O)N4)CC2)c1C | 0.348%
Cc1c(C(=O)Nc2ccccc2Cl)oc2ccc(S(=O)(=O)N3CCC4(CC3)OCCO4)cc12 | 74.2% (active)
Cc1ccc(CN(C(=O)c2sc3ccccc3c2Cl)C2CCS(=O)(=O)C2)cc1 (configuration not stated) | 3.1%
CCCc1cc(=O)oc2c(C)c(O)c(CN3CCCCC3)cc12 | 31%
O=[N+]([O-])C(=c1ccc2c(c1)N1C3=C(CCCC3)CC3CCCCC31N=2)[N+](=O)[O-] (configuration not stated) | 73% (active)
Brc1ccc(C2=CC(c3ccco3)n3ncnc3N2)cc1 (configuration not stated) | -4.23%
CO/N=C(\N)c1ccc([N+](=O)[O-])cc1 | 3.14%
Cc1ccc(-c2nn(-c3ccccc3)cc2/C=C/C(=O)Nc2cccc(S(N)(=O)=O)c2)cc1 | 14.1%
CCCCn1c(N)c(N(CC)C(=O)/C=C/c2ccco2)c(=O)[nH]c1=O | -7.95%
CCCn1c(=NC(C)=O)c(C(=O)OCC)cc2c(=O)n3ccccc3nc21 | 95.9% (active)
CNc1ccc(SC#N)cc1 | 33.3%
COC(=O)Cn1c(=NC(=O)c2cc(OC)c(OC)c(OC)c2)sc2cc(OC)ccc21 | -1.02%
Cc1cccn2c(=O)c3cc(C#N)c(=O)n(CCCN4CCOCC4)c3nc12 | 178% (active)
OCc1nc(CO)n(Cc2ccccc2)n1 | 0.365%
Cc1nc2nc(SCC(=O)c3ccccc3)[nH]c2cc1Br | 16.2%
CC(C)C[C@H](CO)Nc1nc(N(C)c2cccc(Cl)c2)c2ncn(C(C)C)c2n1 | 29.9%
O=C(CN1CCN(c2ccc(O)cc2)CC1)Nc1cc(S(=O)(=O)N2CCOCC2)ccc1Cl | 12.6%
COc1cc(NC(=O)COC(=O)CSc2ccc3ccccc3c2)c(C)cc1[N+](=O)[O-] | 2.59%

Structure (SMILES) | inhibition
COC(=O)Cc1cc(=O)oc2c(C)c(O)ccc12 | 58.3% (active)
COC(=O)c1ccc(OCC(O)CN(CCO)CC(O)Cn2ccc3ccccc32)cc1 (configuration not stated) | 60.4% (active)
Cc1cc(C)c2c(n1)nn1c(N3CCN(c4cccc(Cl)c4)CC3)cc(C)nc21 | 35.2%
Cc1cc(NC(=O)CN2C(=O)NC(CCc3ccccc3)C2=O)no1 (configuration not stated) | -23.9%
Cc1cc(/C=N/n2cnnc2)c(C)n1-c1cccc(C(=O)O)c1 | -0.934%
O=C(NCc1ccco1)c1nn2cccnc2c1Cl | 20.7%
C/C(CC(=O)Nc1ccc(C)cc1C)=N\NC(=O)C(C)C | 14.7%
Cc1cccn2c(=O)c3cc(C(=O)N4COCC4(C)C)n(C)c3nc12 | 11.2%
COc1cccc(CNC(=O)CCC2CCCN(Cc3ccc(OC(F)F)cc3)C2)c1 (configuration not stated) | 52.7% (active)
COc1ccc(CCNC(=O)COC(=O)/C=C/c2cccs2)cc1OC | 19.3%
CCNC(=S)NNC(=O)c1ccc2ncccc2c1 | 27.6%
Cc1nn(C)cc1CNC(=O)Nc1ccc(Cl)cc1 | 12.3%
O=C(NCc1csc(-c2cccs2)n1)C1CC1 | -1.15%
O=C(O)CCn1cc(/C=C/C(=O)c2ccc(Cl)cc2)c(-c2cccc(Br)c2)n1 | 55% (active)
COc1ccc(NC(=S)NCc2cccs2)c(OC)c1 | 0.854%
Cc1ccc2nc(-c3ccccn3)cc(C(=O)Nc3ccc4c(c3)OCO4)c2c1 | -2.84%
CC1CCCN(CCOCCOc2ccccc2-c2ccccc2)C1 (configuration not stated) | 0.832%
Cc1[nH]nc(-c2ccc(OCc3cnn(-c4ccccc4)c3)cc2O)c1Oc1ccc(Cl)cc1 | 0.631%
N=c1ccn(CC(=O)NC(N)=O)c2ccccc12 | 0.937%
CC1CCCN(CC(O)COc2ccc3c(c2)OCO3)C1 (configuration not stated) | 18.9%
CCOC(=O)COc1cc(O)c2c(=O)cc(-c3ccccc3)oc2c1 | 20.1%
Cc1ccc2nc(-c3ccncc3)cc(C(=O)Nc3ccc4c(c3)OCCO4)c2c1 | -4.23%
O=C1Oc2ccccc2C(=O)/C1=C/c1ccccc1O | 80.6% (active)
